# MBD2 DNA inh: MBD2-methylated oligo binding inhibition; inhibition, % at 4.4 µM; 370,000 compounds, 0.31% hits; TR-FRET, MBD2 binding to methylated oligonucleotide; AID 686964; Q9UBB5; in the data active = inhibition above about 13%
# Target sequence (Q9UBB5 whole entry, looked up): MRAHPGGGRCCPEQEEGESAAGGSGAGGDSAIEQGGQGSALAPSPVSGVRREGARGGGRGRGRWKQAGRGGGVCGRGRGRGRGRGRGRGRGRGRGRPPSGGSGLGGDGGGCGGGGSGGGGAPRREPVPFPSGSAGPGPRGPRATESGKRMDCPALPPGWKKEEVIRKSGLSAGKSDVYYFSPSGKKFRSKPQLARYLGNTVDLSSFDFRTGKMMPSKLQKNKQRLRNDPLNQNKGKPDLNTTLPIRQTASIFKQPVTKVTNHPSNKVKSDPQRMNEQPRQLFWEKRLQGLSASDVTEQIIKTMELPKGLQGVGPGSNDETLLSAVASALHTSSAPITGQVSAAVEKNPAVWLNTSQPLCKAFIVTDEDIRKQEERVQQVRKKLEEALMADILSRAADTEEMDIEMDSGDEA
# LEDGF integ inh: blocks HIV-1 LEDGF/p75-dependent DNA integration; TR-FRET IN-LEDGF/p75 DNA integration, Eu/Cy5; inhibition, % at 3.7 µM; 370,000 compounds, 0.64% hits;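 active = inhibition above the screen-wide mean plus 3 SD, cut at about 13% in these data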;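 also: signal is the Cy5 over europium emission ratio at 671 and 618 nm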
# Rin1-Abl PPI inh: human Rin1-Abl interaction inhibition | P00519+Q13671 | TR-FRET Rin1/Abl binding, biochemical | inhibition, % at 7.35 µM | 360,000 compounds, 0.4% hits; in the data active = inhibition above about 5%, passing the limit was not always enough
# Neddylation inh: blocks human cullin neddylation. TR-FRET cullin neddylation, biochemical. calls only at 25 µM. AID 651699. P61081+Q13564. 360,000 compounds, 0.58% hits; in the data active = inhibition above about 36%
# UHRF1 MBD2 ctr: blocks human UHRF1 binding to methylated DNA; AID 687016; inhibition, % at 4.4 µM; UHRF1 binding to methylated oligo, TR-FRET; 370,000 compounds, 0.75% hits; in the data active = inhibition above about 21%;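 also: UHRF1 SRA domain binding a hemimethylated CpG hairpin DNA probe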
# proKLK7 act: activates the human kallikrein-7 zymogen. activation, % at 7 µM. purified proKLK7, EDANS-DABCYL substrate fluorescence; 100% is mature enzyme control, 0% vehicle. 370,000 compounds, 0.9% hits. AID 652039;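 active = activation above the mean of all tested compounds plus 3 SD, computed per campaign excluding outliers beyond control limits, cut at about 13% in these data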
# Target sequence (P49862 whole entry, looked up): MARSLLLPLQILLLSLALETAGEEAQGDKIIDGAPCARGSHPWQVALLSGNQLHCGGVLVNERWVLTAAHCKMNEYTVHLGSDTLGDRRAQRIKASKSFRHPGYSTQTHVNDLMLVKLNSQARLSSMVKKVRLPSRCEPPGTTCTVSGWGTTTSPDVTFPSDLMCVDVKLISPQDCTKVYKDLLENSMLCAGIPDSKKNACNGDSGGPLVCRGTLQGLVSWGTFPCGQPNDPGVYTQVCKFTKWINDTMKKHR
# KLK7 act conf: confirmation of human kallikrein-7 zymogen activators. purified proKLK7, EDANS-DABCYL substrate fluorescence; scaled: vehicle 0, mature enzyme 100. activation, % at 7 µM. 3,200 compounds, 68% hits. shares compounds with proKLK7 act;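 active = activation, as change over the incubation, above the mean of all tested compounds plus 3 SD, cut at about 13% in these data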
# EDANS-DABCYL int: optically interferes with EDANS-DABCYL signal, flagging KLK7 hits; activation, % at 7 µM; shares compounds with proKLK7 act; EDANS-DABCYL substrate fluorescence interference, no enzyme, 4 h; solvent 0%, active enzyme control 100%; 3,200 compounds, 80% hits; AID 686952;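 active = activation above the all-compound mean plus 3 SD, ignoring values outside control-based bounds, cut at about 4.8% in these data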;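 also: value is the 4 h activation minus the activation read at time zero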
# K7 EDANS ctr: EDANS fluorescence interference in dose response, no enzyme; shares compounds with proKLK7 act; EDANS-DABCYL peptide fluorescence interference; EC50, µM; 250 compounds, 20% hits; AID 720493;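 active = compounds that raise the fluorescence signal in this interference counterscreen, with EC50 at or below 10 µM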;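 also: intact quenched peptide substrate alone read at 355 nm excitation and 520 nm emission; signal is fluorescence gain from T0 to T4 after four hours at room temperature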
# Numbers stand for hits; . = inactive; / = no result given. This is a sample that favours compounds with a hit; in the whole collection about 3.1% have one here.
SMILES,MBD2 DNA inh,LEDGF integ inh,Rin1-Abl PPI inh,Neddylation inh,UHRF1 MBD2 ctr,proKLK7 act,KLK7 act conf,EDANS-DABCYL int,others
CCOC(=O)COc1ccc2c(c1)C(=O)CC1(CCCCC1)O2,.,.,.,/,.,24,14,10,K7 EDANS ctr=.
O=C(NCCCCCCNC(=O)c1ccccc1O)c1ccccc1O,.,.,.,.,.,.,/,/,
CCCc1cc(=O)c2c(O)cccc2o1,.,.,.,.,.,.,/,/,
Cc1c(C)c2c(OCC(=O)N[C@@H](CC(C)C)C(=O)O)cc3c(c2oc1=O)CCC(C)(C)O3,.,.,.,/,.,45.4,41.0,27.4,K7 EDANS ctr=.
COc1ccc2cc3cc(C(=O)NCc4ccco4)oc3nc2c1,.,.,.,/,.,49.5,.,.,
O=C(c1cccc(Br)c1)c1cn(-c2ccccc2)nc1C(=O)c1ccccc1,.,.,.,.,.,.,/,/,
Cc1ccc(C(=O)NCC(C)NC(=O)c2ccc(C)c(C)c2)cc1C (configuration not stated),.,.,.,.,.,.,/,/,
Cc1ccc2occ(/C=N/NC(=O)c3ccc(O)cc3)c(=O)c2c1,.,.,.,.,.,23,53,51,
CC1(C)CC(=O)c2cc(OCC(=O)NCCCN3CCN(c4ccccc4F)CC3)ccc2O1,.,.,.,/,.,18,17,21,
CC(C)(C)CC(=O)Nc1ccc(-c2cn3cccnc3n2)cc1,.,.,.,/,.,74.0,66.1,64.6,
COC(=O)[C@@]12C[C@@H](CC(=O)NCC3CCCCC3)C(=O)N(Cc3ccc4c(c3)OCO4)C1=CCC(C)(C)C2,.,.,/,.,.,.,/,/,
COc1cc(NC(=O)CSc2nccc(C)n2)c(C)cc1[N+](=O)[O-],.,.,.,.,.,.,/,/,
Cc1cccc(-c2nnc(SCC(=O)c3ccc(O)cc3O)n2C)c1,.,.,.,.,.,.,/,/,
O=[N+]([O-])c1cc(C=NN2CCN(Cc3ccccc3Cl)CC2)ccc1Cl,.,.,/,/,.,.,/,/,
Cc1cc(C)c2c(c1)CC(C)(C)CC2=O,.,.,.,.,.,.,/,/,
O=C(CCSc1nc(-c2ccco2)cc(C(F)(F)F)n1)NCc1cccs1,.,.,.,.,.,.,/,/,
Cc1oc2c(CN3CCCC3)c(O)ccc2c(=O)c1Oc1ccccc1Br,.,.,.,/,.,82.6,55.8,76.0,
C/C(=N\OCC(=O)OCC(=O)N(C)c1ccccc1)c1ccc2c(c1)OCO2,.,.,.,.,.,.,/,/,
CCOC(=O)c1[nH]c2ccc(OC)cc2c1NC(=O)CCN1CCSCC1,.,.,.,/,.,17,.,10,
COc1ccc(NS(=O)(=O)c2ccc(O)c(NC(=O)c3cc4c(C)nn(-c5ccc(F)cc5)c4s3)c2)cc1,/,/,.,/,/,/,/,/,
Cc1ccc(NC2(C#N)CCCC2)cc1,.,.,.,.,.,.,/,/,
Nc1ccc2nc(-c3cccs3)[nH]c2c1,.,.,.,/,.,73,67,69,
O=C(O)c1ccc(N/N=C/C2=Cc3ccccc3OC2)cc1,.,.,.,.,.,15,.,11,
COc1ccc2cc(C3=CC(=O)CCC3)ccc2c1,.,.,.,/,.,24,.,.,
COc1ccc(CCN2C(=O)c3ccccc3NC2c2cc(Cl)c(O)c(OC)c2)cc1 (configuration not stated),.,.,.,/,.,.,/,/,
SMILES,MBD2 DNA inh,LEDGF integ inh,Rin1-Abl PPI inh,Neddylation inh,UHRF1 MBD2 ctr,proKLK7 act,KLK7 act conf,EDANS-DABCYL int,others
CCCN1C(=O)c2ccccc2NC1c1cc(OC)c(OC)c(OC)c1 (configuration not stated),.,.,.,/,.,16,.,16,
Cc1[nH]n(-c2ccccc2)c(=O)c1C(=O)c1ccc([N+](=O)[O-])cc1,.,.,.,.,.,.,/,/,
O=Cc1cn(-c2ccccc2)nc1-c1cc2cc(O)ccc2oc1=O,.,.,.,/,.,197,561,549,
CCn1c(N2CCN(C(=S)Nc3ccc(OC)cc3)CC2)nc2ccccc21,.,.,.,.,.,.,/,/,
O=c1cc(-c2ccc(O)cc2)oc2cc(O)cc(O)c12,.,.,.,.,.,.,/,/,
Cc1ccccc1-c1nc2ccccc2[nH]1,.,.,.,.,.,.,/,/,
C[C@@H]1[C@H](c2ccccc2)OC(O)([C@H](Cc2ccccc2)NC(=O)OC(C)(C)C)CN1C (some centres not stated),.,.,/,/,.,/,/,/,
COc1ccc(NC(=O)CN(C)C(=O)c2ccc(S(=O)(=O)N3CCOCC3)cc2)cc1,.,.,.,.,.,.,/,/,
Cc1ccc(Cc2c(C3CCCCC3)nc3ccc(Br)cn23)cc1,.,.,.,.,.,.,/,/,
CCc1cc2c(nc1CC)CCCN2C,.,.,/,/,.,29.5,.,.,
COC(=O)c1ccc(CN2CC3CC(c4ccccc4)N4CCCC34C2=O)cc1 (configuration not stated),.,.,/,/,.,.,/,/,
C[N+]1=C(N)N[C@@]2(C=C3CCCCC3n3c(=O)n(-c4ccccc4)c(=O)n32)C1 (some centres not stated),.,.,/,/,.,.,/,/,
Cc1nn(CCc2nn[nH]n2)c2nc(C(F)(F)F)cc(C(F)(F)F)c12,.,.,.,/,.,30,17,12,K7 EDANS ctr=.
O=C(NCc1ccco1)c1cc(-c2cccs2)nc2ccccc12,.,.,.,/,.,.,/,/,
Cc1onc(-c2ccccc2Cl)c1C(=O)Nc1ccc(-c2cn3cccnc3n2)cc1,/,/,.,/,/,/,/,/,
O=S(=O)(c1ccccc1)N1CCNCC1,.,.,.,.,.,.,/,/,
C[C@H]1[C@@H](NC(=O)c2ccc(O)cc2)CC[C@@]23CCCN2C(=O)CCC[C@@H]13,.,.,/,/,.,/,/,/,
O=C(CSc1nnc(C2CC2)n1-c1ccccc1)NCCc1ccccc1,.,.,.,.,.,.,/,/,
CCN1C(=O)c2cccc3c(S(=O)(=O)Nc4ccccc4)ccc1c23,/,/,.,.,/,/,/,/,
COCCN1C=C(C(=O)OC)C(c2ccccc2Cl)C(C(=O)OC)=C1,.,.,.,/,.,42,.,.,
COCCCNC(=O)C[C@H]1C[C@H](C(=O)N2CCCCC2)[C@@]2(C)c3[nH]c4cc(-c5ccco5)ccc4c3CCN2C1=O,.,.,.,/,.,170,88,114,
CCN1C=C(C(=O)OC)C(c2cccc(OC)c2OC)C(C(=O)OC)=C1,.,.,.,/,.,45,76,74,
CSCCC(NC(=O)c1ccccc1Cl)C(=O)N1CCN(C(C)=O)CC1 (configuration not stated),.,.,.,.,.,.,/,/,
COc1ccc(-c2oc3c4c2C(=O)OCCOC4CCC3)cc1 (configuration not stated),.,.,/,/,.,15,.,7.8,
